One experiment has as its target Follistatin-related protein 3 (Homo sapiens) (UniProt O95633). Nature of the experiment: FSTL3 binders on small-molecule microarrays, primary screen, biochemical, small-molecule microarray, 635 nm fluorescence (AID 1105).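 Also: score merges emission near 667 nm and signal to noise per printed spot across three slides.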 The note with it: FSTL3 binding, higher = more signal.
Follistatin-related protein 3 (Homo sapiens), sequence (O95633 whole entry, looked up): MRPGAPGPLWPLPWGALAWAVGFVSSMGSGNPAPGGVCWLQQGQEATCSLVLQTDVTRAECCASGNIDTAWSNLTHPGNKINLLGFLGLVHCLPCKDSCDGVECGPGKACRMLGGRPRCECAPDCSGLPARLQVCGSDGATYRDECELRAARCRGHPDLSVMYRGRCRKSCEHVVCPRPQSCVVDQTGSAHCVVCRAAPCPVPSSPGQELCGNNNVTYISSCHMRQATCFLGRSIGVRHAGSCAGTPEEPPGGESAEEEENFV
The molecule `O=C1c2ccccc2[C@](Cc2ccccc2I)(C(=O)NCCN2CCOCC2)[C@H](c2ccc(CO)cc2)N1Cc1ccccc1` came in with a composite z-score of 1.04.

As to `COC(=O)[C@@]1(Cc2ccc(F)cc2)[C@H]2c3cc(C(=O)N4CCCC4)n(CCc4c[nH]c5ccc(OC)cc45)c3C[C@H]2CN1C(=O)c1ccccc1`, the composite z-score was determined as 0.735.

`O=C1c2ccccc2[C@](Cc2ccccc2I)(C(=O)NCc2ccccc2)[C@H](c2ccc(CO)cc2)N1C1CCCCC1`: the composite z-score was 1.08.

With `COCC(=C=CC[C@H](O)c1cccc(OCCO)c1)C[C@H](O)c1ccccn1`, the composite z-score is -0.0496.

`CN1C2C=C(CCCO)C(C3C(=O)N(C(N)=O)C(=O)C32)C1c1cccs1` (stereo not given) had a composite z-score of -0.173.

Consider `CN(C)CCCNC(=O)[C@@H]1c2ccccc2C(=O)N(Cc2ccc(OC(F)(F)F)cc2)[C@H]1c1ccc(CO)cc1`, for which the composite z-score came to 0.351.

`CC(C)(C)OC(=O)CC[C@]1(C(=O)NCCN2CCOCC2)N=C(c2ccc(OCCCO)cc2)O[C@H]1c1ccccc1` came in with a composite z-score of -0.713.

As for `CC(C)CNC(=O)[C@@H]1c2ccccc2C(=O)N(Cc2cc(F)cc(C(F)(F)F)c2)[C@H]1c1ccc(CO)cc1`, the composite z-score stood at 0.328.

With `C=C(/C(=C/C[C@@H](OC(=O)c1ccncc1)c1ccc(OCCO)cc1)c1cc(C(=O)OC)ccc1OC)C(C)C`, the composite z-score was 0.609.

The molecule `C=C(CCCC)/C(=C/C[C@@H](OC(=O)c1ccncc1)c1cccc(OCCO)c1)c1cnc2ccccc2c1` had a composite z-score of 1.56.

On to `C=CCOC(=O)[C@H]1[C@@H]2C(=O)O[C@@H](c3ccccc3)[C@@H](c3ccccc3)N2[C@@H](c2ccc(OCCOC(=O)[C@H]3C[C@H]4C(=O)N[C@@H](Cc5ccccc5)C(=O)N4[C@H]3c3cccc(OCCO)c3)cc2)[C@]12C(=O)Nc1ccc(I)cc12`, for which the composite z-score is 1.29.

For `Cc1ccc(S[C@]2(C(=O)NC3CC3)CC(=O)N(Cc3ccccc3Cl)[C@@H]2c2ccc(CO)cc2I)cc1`, the composite z-score amounted to 0.41.

Regarding `C[C@@H]1ON(c2ccc(C(=O)OC(C)(C)C)cc2)[C@H](c2ccc(Br)cc2)[C@H]1C(=O)N1C(=O)OC[C@H]1Cc1ccccc1`, the composite z-score came out at 1.21.

In another experiment the target is Dickkopf-related protein 1 (Homo sapiens) (UniProt O94907). Nature of the experiment: DKK1 binders on small-molecule microarrays, primary screen, biochemical, small-molecule microarray, 635 nm fluorescence scan (AID 1106).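 Also: score merges emission near 667 nm with signal to noise over three replicate slides.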 The note with it: DKK1 binding, higher = more signal.
Dickkopf-related protein 1 (Homo sapiens), sequence (O94907 whole entry, looked up): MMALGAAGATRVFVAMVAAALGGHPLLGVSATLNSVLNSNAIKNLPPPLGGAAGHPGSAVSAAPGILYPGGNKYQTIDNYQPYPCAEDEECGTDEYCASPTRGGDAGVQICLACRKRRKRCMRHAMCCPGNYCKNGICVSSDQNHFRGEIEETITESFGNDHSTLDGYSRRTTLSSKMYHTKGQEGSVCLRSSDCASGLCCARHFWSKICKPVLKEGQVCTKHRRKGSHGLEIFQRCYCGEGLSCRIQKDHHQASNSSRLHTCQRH
Molecule `COc1ccc(C(O)C2C=CC3C(=O)N(c4ccccc4)C(=O)C3N2Nc2ccc(C#N)cc2)c2ccccc12` (stereo not given) registered a composite z-score of 0.138.

Consider `COCCOC(=O)N1C(=O)[C@@]2(c3ccccc31)[C@H](C(=O)N1CCN(c3ncccn3)CC1)[C@H]1C(=O)O[C@H](c3ccccc3)[C@H](c3ccccc3)N1[C@@H]2c1ccc(OCCO)cc1`, for which the composite z-score was found to be 0.286.

`CC=CC(O)C1C=CC2C(=O)N(c3ccccc3)C(=O)C2N1Nc1ccccc1` (stereo not given): the composite z-score is 0.239.

Molecule `Cc1ccc(S[C@]2(C(=O)NCC(F)(F)F)CC(=O)N(Cc3ccccc3)[C@@H]2c2ccc(CO)cc2)cc1` had a composite z-score of -1.32.

In the case of `[N-]=[N+]=Nc1ccccc1C[C@@]1(C(=O)O)N=C(c2ccc(OCCCO)cc2)O[C@@H]1c1ccccc1`, the composite z-score was -0.829.

Consider `COCCCNC(=O)[C@]1(Cc2ccccc2CN=[N+]=[N-])N=C(c2ccc(OCCCO)cc2)O[C@@H]1c1ccccc1`, for which the composite z-score was -0.817.

In the case of `CC(C)OC(=O)CC(=O)CC(O)c1cccc(C#N)c1` (stereo not given), the composite z-score is -0.618.

The molecule `CCCC=C(CCC)[C@@H](NP(=O)(c1ccccc1)c1ccccc1)c1ccc(C(F)(F)F)cc1` yielded a composite z-score of -0.15.

For `CCCN1C(=O)[C@]2(Cc3ccccc3)N=C(c3ccc(OCCCO)cc3)O[C@@H]2c2ccccc21`, the composite z-score is 0.223.

Consider `C[C@]12C(=O)N(CCCCCCO)[C@@H]3C(=O)N(c4ccc(Cl)cc4)CC=CC31O[C@@H]1/C=C\CCCOC(=O)C12` (stereo not given in full), for which the composite z-score is -0.742.

For `COCCOC(=O)N1C(=O)[C@@]2(c3ccccc31)[C@H](c1ccc(OCCO)cc1)N1[C@H](c3ccccc3)[C@H](c3ccccc3)OC(=O)[C@H]1[C@@H]2C(=O)Nc1nc2ccccc2s1`, the composite z-score is 0.293.

For the molecule `C=CCN1Cc2ccccc2C[C@@]2(N=C(c3ccc(OCCCO)cc3)O[C@H]2c2ccccc2)C1=O`, the composite z-score came out at 0.0968.

`CN(C)CCCCNC(=O)[C@H]1C[C@H]2C(=O)N3CCC[C@H]3C(=O)N2[C@H]1c1ccc(O)cc1` gave a composite z-score of -0.414.

`COC1(C)CN(Cc2ccccc2Br)[C@H](/C=C/c2ccccc2)[C@H](Cc2ccccc2)O1` (stereo not given in full) displayed a composite z-score of -1.04.

`COc1cc(OC)c(C(O)C2C=CC3C(=O)N(c4ccccc4)C(=O)C3N2Nc2ccc(C#N)cc2)cc1Br` (stereo not given) registered a composite z-score of -0.0884.

Take `O=C(O)[C@]1(Cc2ccccc2)N=C(c2ccc(OCCCO)cc2)O[C@@H]1c1ccccc1`: the composite z-score was -1.16.

In the case of `O=C1c2ccccc2[C@@]2(Cc3ccccc3N(C3CC3)C2=O)[C@H](c2ccc(CO)cc2)N1C1CCCCC1`, the composite z-score is -0.526.

The values above are taken from PubChem BioAssay.
